This is a sample that favours compounds with a hit; in the whole collection about 8.3% have one here.
Giardia FBPA inh: Giardia lamblia aldolase inhibition. purified Giardia FBPA. Potency, µM (titrated, usually from 59.6 µM), most hits filed as inhibitors. AID 2451. 290,000 tested, 0.71% active; note: nearly all actives have a fitted effect of over 55% in size
Target sequence (A8B2U2 whole entry, looked up): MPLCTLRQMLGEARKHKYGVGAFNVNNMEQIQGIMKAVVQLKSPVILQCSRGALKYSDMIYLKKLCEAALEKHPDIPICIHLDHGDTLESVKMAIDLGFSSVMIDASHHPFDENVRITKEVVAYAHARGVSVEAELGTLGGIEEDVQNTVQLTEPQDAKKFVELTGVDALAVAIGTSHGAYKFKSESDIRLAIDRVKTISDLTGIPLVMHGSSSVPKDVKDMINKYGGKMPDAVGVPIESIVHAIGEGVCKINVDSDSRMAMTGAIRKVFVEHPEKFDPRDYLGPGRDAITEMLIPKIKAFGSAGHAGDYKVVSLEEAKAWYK
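Giardia FBPA (40 nM reagent) was preincubated 10 min at RT with compound (up to 57.5 uM final), then substrate plus GAPDH/TPI/NAD/arsenate coupling system with diaphorase/resazurin was added; resorufin fluorescence (525/598 nm) was read after 20 min.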
MARV entry inh: Marburg virus entry inhibition | AID 540276 | Potency, µM (titrated, usually from 37.8 µM), usual class: inhibitors | Marburg virus pseudotyped entry inhibition, cell reporter | 300,000 tested, 1.8% active; calls by dose curve; tested in HEK293 cells
HCV inhibitor: HCV inhibition. Huh7.5.1 HCVcc-Cre infection, luciferase reporter, 44 h. Potency, µM (highest dose often 41.8 µM), most hits filed as inhibitors. 340,000 tested, 3.4% active. AID 651820
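Reporter virus HCVcc-Cre (~0.5 moi) infects cells exposed to compound; seeding density 1,000 cells/well with 4 h settling beforehand. Luminescence, 15 sec read, taken 44 h post-infection following a 15 min RT substrate incubation.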
HCMV antiviral: human cytomegalovirus inhibition. HFF cells, HCMV-luciferase reporter, 72 h; hits give low values. activity change, negative = inhibition, % at 57.5 µM. 410,000 tested, 4.5% active; in the data active = activity change below about -60%; inconclusive = no clear call, values can overlap the other calls; inactive = above about -39%
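Screen run at 2 compound doses on HFFs infected with reporter HCMV, MOI 1 PFU/cell. Luciferase activity from cell lysates at 72 h post infection gave inhibition relative to buffer-only and Salinomycin wells.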
FMDV antiviral: antivirals against foot and mouth disease virus. Potency, µM (highest dose often 57.9 µM), most hits filed as inhibitors. AID 1159524. FMDV antiviral cell-based qHTS. 410,000 tested, 1.2% active; calls by dose curve; tested in HEK293T cells; note: read-out not given here; nearly all actives have a fitted effect of over 45% in size
LASV entry inh: inhibitors of Lassa virus binding or cell entry; 300,000 tested, 1.2% active; Lassa virus pseudotype entry inhibition, cell reporter; Potency, µM (highest dose often 37.9 µM), most hits filed as inhibitors; calls by dose curve; tested in HEK293 cells; note: nearly all actives have a fitted effect of over 50% in size
A number is an active result; [ ] = dose if it differs, or a comment. Unless noted, calls come from the whole dose curve; as a rule, active = well fitted curve in the direction sought with a large enough effect; inconclusive = small, poorly fitted or top-dose-only effect, or another doubt; inactive = no such curve, though single readings can be large; an effect the other way counts as inactive or inconclusive.

Cc1cc(NC(=O)/C=C/c2ccc(F)cc2)n(-c2nc3ccccc3[nH]2)n1 was read as Giardia FBPA inh inactive, MARV entry inh inactive, HCV inhibitor inconclusive, HCMV antiviral inactive, FMDV antiviral inactive and LASV entry inh inactive.
`Cc1ccc(NS(=O)(=O)c2cccc3cccnc23)c(Br)c1` gave Giardia FBPA inh inactive, MARV entry inh inactive, HCV inhibitor inactive, HCMV antiviral -82, FMDV antiviral inactive and LASV entry inh inactive.
O=c1[nH]nc(CNc2ccc(O)cc2)c2ccccc12 was read as Giardia FBPA inh 18µM, MARV entry inh inactive, HCV inhibitor inconclusive, HCMV antiviral inactive, FMDV antiviral inactive and LASV entry inh inactive.
`O=C(Nc1ccc(Br)cc1)c1cccc(OC(=S)N2CCOCC2)c1` gave Giardia FBPA inh inactive, MARV entry inh inconclusive, HCV inhibitor 8.91µM, HCMV antiviral -76.8, FMDV antiviral inconclusive and LASV entry inh inconclusive.
Cc1ccccc1-c1cc(C(=O)Nc2sc(C(=O)OC(C)C)c(C)c2C#N)c2ccccc2n1 was read as Giardia FBPA inh inactive, MARV entry inh 12µM, HCV inhibitor 13µM, HCMV antiviral -101, FMDV antiviral inconclusive and LASV entry inh inconclusive.
O=C(OCc1cc(=O)n2ccsc2n1)C1(c2ccccc2)CC1 was read as HCMV antiviral -98 and FMDV antiviral inactive.
For COc1ccc(CC(=O)NCC2(c3ccc(OC)c(OC)c3)CCCC2)cc1 the results were Giardia FBPA inh inactive, MARV entry inh inconclusive, HCV inhibitor inactive, HCMV antiviral inactive, FMDV antiviral inactive and LASV entry inh inactive.
`C=Cc1ccc(Cn2c(C)c(C(=O)NCc3cccc(C)c3)sc2=O)cc1` gave HCMV antiviral -65 and FMDV antiviral inactive.
Screening COCCN1C(=O)COCc2cc(-c3ccc4c(c3)OCO4)ccc21 returned HCMV antiviral inactive.
For Cc1ccc(NN2C(=O)C=C(c3ccccc3)C2=O)cc1 the results were Giardia FBPA inh inactive, MARV entry inh 11.2µM, HCV inhibitor inactive, HCMV antiviral inactive, FMDV antiviral 20µM and LASV entry inh inconclusive.
COC(=O)C(NC(=O)OCc1ccccc1)(c1ccc(Br)cc1)C(Nc1ccccc1)c1ccccc1 (centres undefined) was read as HCMV antiviral inactive.
Screening Oc1ccc(-c2cccnc2)cc1CNC1CN2CCC1CC2 (centres undefined) returned FMDV antiviral inactive.
CC(=O)c1ccc(N2CCN(C(=O)COc3ccc4ccccc4c3)CC2)cc1 was read as HCMV antiviral -62.0 and FMDV antiviral inactive.
CCCCc1ccc(S(=O)(=O)N[C@H]2CC[C@@]34CCCN3C(=O)CCC[C@H]4[C@H]2C)cc1 was read as HCMV antiviral inactive.
For COc1ccc(CC(=O)Nc2cccc(-c3nnc(-c4ccccc4)o3)c2)cc1OC the results were Giardia FBPA inh inactive, MARV entry inh 4.6µM, HCV inhibitor 6.3µM, HCMV antiviral inconclusive and LASV entry inh 7.3µM.
`c1ccc2c(c1)nc(N1CCCCCC1)c1ccccc12` gave Giardia FBPA inh inactive, MARV entry inh inconclusive, HCV inhibitor inactive, HCMV antiviral inactive, FMDV antiviral inactive and LASV entry inh inconclusive.
`Clc1cccc(OCCOCCN2CCNCC2)c1Cl` gave MARV entry inh 13µM, HCV inhibitor inconclusive, HCMV antiviral inactive, FMDV antiviral inactive and LASV entry inh inactive.
For CCc1nc(Nc2ccc3c(c2)OCO3)c2oc3ccccc3c2n1 the results were Giardia FBPA inh inactive, MARV entry inh inconclusive, HCV inhibitor inconclusive, HCMV antiviral inactive, FMDV antiviral inconclusive and LASV entry inh inactive.
Screening Cc1ccc(C)c(NC(=O)C(=O)NCCc2csc(-c3cccc(F)c3)n2)c1 returned HCMV antiviral inactive, FMDV antiviral inactive and LASV entry inh inactive.
For CS(=O)(=O)c1cccc(C(=O)Nc2ccc(-c3nc4ccccc4[nH]3)cc2)c1 the results were Giardia FBPA inh inactive, MARV entry inh inconclusive, HCV inhibitor inconclusive, HCMV antiviral -65, FMDV antiviral inactive and LASV entry inh inactive.
Screening CC(=O)N1CCc2cc(S(=O)(=O)NC(CC(C)C)C(=O)Nc3ccc(C(C)C)cc3)ccc21 (centres undefined) returned MARV entry inh inactive, HCMV antiviral inactive, FMDV antiviral inactive and LASV entry inh inactive.
For CS(=O)(=O)Nc1cc(C(=O)N2CCNC(=O)C2)c2c(c1)ncn2CCc1ccccc1 the results were FMDV antiviral inactive.
For CN(c1ccccc1)S(=O)(=O)c1ccc(Cl)c(C(=O)Nc2ccccc2N2CCOCC2)c1 the results were MARV entry inh inconclusive, HCV inhibitor 11.2µM, HCMV antiviral inactive, FMDV antiviral inactive and LASV entry inh inconclusive.
For CCc1c(C)sc(NC(=O)c2cc(-c3ccc(O)cc3)on2)c1C#N the results were Giardia FBPA inh inactive, HCV inhibitor inconclusive, HCMV antiviral -61 and FMDV antiviral inactive.
For O=C(NCCNCC(O)COc1ccc(O)cc1)N1CCOCC1 (centres undefined) the results were Giardia FBPA inh inactive, MARV entry inh inconclusive, HCV inhibitor 0.316µM, HCMV antiviral inactive and FMDV antiviral inactive.
For COc1ccc(NC(=O)C(NC(=O)/C=C\c2ccc3c(c2)OCO3)c2ccccc2)cc1 (centres undefined) the results were MARV entry inh inconclusive, HCMV antiviral inconclusive, FMDV antiviral inactive and LASV entry inh inconclusive.
Screening Cn1c(=N)n(CC(O)c2cccc3ccccc23)c2ccccc21 (centres undefined) returned Giardia FBPA inh inconclusive, MARV entry inh inconclusive, HCV inhibitor 11.2µM, HCMV antiviral inactive, FMDV antiviral inactive and LASV entry inh inconclusive.
`COc1ccc(Cl)cc1N=Nc1ncc[nH]1` gave Giardia FBPA inh inactive and FMDV antiviral inactive.
For COc1cccc(NC(=O)CSc2cc(C)[nH]c(=O)n2)c1 the results were HCMV antiviral inactive, FMDV antiviral inactive and LASV entry inh inactive.
For Cc1ccn2c(Nc3ccccc3C)c(-c3ccncc3)nc2c1 the results were Giardia FBPA inh inactive, MARV entry inh inactive, HCV inhibitor inactive, HCMV antiviral -66.6, FMDV antiviral inconclusive and LASV entry inh inactive.
Screening CC(=O)Nc1ccc(Nc2nc(C)nc3c2oc2ccccc23)cc1 returned Giardia FBPA inh inactive, MARV entry inh inconclusive, HCV inhibitor inconclusive, HCMV antiviral inactive, FMDV antiviral inconclusive and LASV entry inh inconclusive.
O=c1/c(=C\c2cccn2-c2ccccc2)sc2nc3ccccc3n12 was read as Giardia FBPA inh inactive, MARV entry inh inactive, HCV inhibitor inactive, HCMV antiviral inactive, FMDV antiviral inactive and LASV entry inh inconclusive.

Assay outcomes (PubChem BioAssay)
